PubChem BioAssay (NCI)
About 83,000 compounds went through this panel and 20% of them were active in at least one assay; those are over-represented in the sample as a whole.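 Negative percent growth values reflect cell death: -40 means 40% of the cells present at the start died, and -100 means all died.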 Values without a mark were called inactive. Calls of active or inactive are those of the source. The calls were made as follows: active = growth percent below 10; inactive = the rest.

Tests used:
Test in all cases: NCI-60 one-dose screen, 48 h (100 = growth as untreated, 0 = no growth, -100 = all killed)
HT29 colon = conditions: 10 µM unless noted
SNB-75 CNS = conditions: 10 µM unless noted
SNB-19 CNS = conditions: 10 µM unless noted
U251 CNS = conditions: 10 µM unless noted
UACC-62 melanoma = conditions: 10 µM unless noted
LOX IMVI melanoma = conditions: 10 µM unless noted
SK-MEL-28 melanoma = conditions: 10 µM
SK-MEL-2 melanoma = conditions: 10 µM unless noted
PC-3 prostate = conditions: 10 µM unless noted
SK-MEL-5 melanoma = conditions: 10 µM unless noted

Compound	growth (HT29 colon)	growth (SNB-75 CNS)	growth (SNB-19 CNS) [%]	growth (U251 CNS)	growth (UACC-62 melanoma)	growth (LOX IMVI melanoma)	growth (SK-MEL-28 melanoma)	growth (SK-MEL-2 melanoma)	growth (PC-3 prostate)	growth (SK-MEL-5 melanoma)
COc1cccc(C2=NN3C(C2)c2ccccc2OC3c2ccc(/C=C3\SC(=O)NC3=O)cc2)c1 (stereo unspecified)	111%	95%	105	102%	104%	70.5%	104%	97.8%	–	–
NC1(N2SC(S)=C3CCCC=C32)CCCCC1	97.1%	91.7%	96.9	101%	104%	94.7%	114%	111%	109%	–
Cc1nc(Nc2ccccn2)sc1C(=O)/C=C/c1ccc(Cl)cc1	5.45% (active)	11.9%	32.7	14.8%	48.2%	15.8%	61.8%	31.6%	–	-32.4% (active)
O=c1nc2sc3nc4ccccc4cc3cc-2s1	147%	116%	101	115%	116%	111%	110%	112%	–	100%
COc1ccc(CCN2C(=O)CCSC2=S)cc1	18%	54.1%	84	92.2%	77.1%	8% (active)	77.7%	85.4%	–	94.1%
CCCc1c(C)c2sc(=O)[nH]c2[nH]c1=O	110%	99.1%	101	99.5%	105%	100%	110%	108%	–	100%
O=c1oc2ccc(Br)cc2c(=O)n1-c1ccc(Cl)cc1F	20.2%	-26.9% (active)	17.7	3.56% (active)	-28.5% (active)	8.91% (active)	-0.768% (active)	-19.6% (active)	-7.82% (active)	–
COC(=O)C1=Nc2ccc(F)cc2/C1=C/c1sc(=S)[nH]c1O	8.16% (active)	11.6%	30.4	8.56% (active)	53.6%	13%	59.4%	39.5%	–	-41% (active)
COc1ccc(C2=NN(/C=C3\SC(=O)NC3=Nc3ccc(F)cc3)C(c3ccc(F)cc3)C2)cc1 (stereo unspecified)	98.8%	96.5%	95.1	94.1%	95.4%	97.6%	103%	102%	–	92%
COc1cccc(/C=C/C(=O)c2c(C)nc3ccccc3c2/C=C/c2ccccc2)c1OC	2.64% (active)	9.19% (active)	36.3	24%	28.5%	-59.4% (active)	44.8%	32.3%	43.3%	–
O=Nc1c(O)ccc2ccccc12.O=Nc1c(O)ccc2ccccc12.O=Nc1c([O-])ccc2ccccc12.[Fe+3]	109%	72.7%	109	–	95.6%	98.8%	104%	107%	88.9%	–
CCCCc1ccc(NS(=O)(=O)c2cc3c4c(c2)CCN4C(=O)CC3)cc1	29.9%	33.9%	26.8	11%	-28.9% (active)	–	40.5%	40.8%	38.3%	–
CC1CCCCN1CCCNC(=O)c1ccc2c(c1)sc1nc(-c3ccc(F)cc3)cn12 (stereo unspecified)	92.8%	83.5%	104	99.1%	100%	93.1%	104%	103%	83.8%	–
Nc1ccc(-c2nn3c(CCC(=O)c4nc5ncccc5[nH]4)nnc3s2)c(O)c1	103%	70.3%	88.2	103%	92.9%	85.2%	105%	100%	82.8%	–
COc1ccc(-c2cn[nH]c2-c2cc(OC)c(OC)c(OC)c2)cc1OCc1ccccc1	84.9%	5.94% (active)	41.1	12%	21.8%	21.5%	48.5%	2.98% (active)	22.4%	–
CCn1c(Cc2ccccc2Nc2c(Cl)cccc2Cl)nnc1SCC(=O)NN1C(=O)/C(=C/c2cccc(OC)c2OC)SC1=S	113%	87.3%	91.2	90.1%	96.6%	92%	104%	96.7%	–	97.1%
O=[N+]([O-])c1cc2c(ccc3occc32)o1	11.8%	31.7%	49.4	48.7%	20.5%	-36.3% (active)	-63.5% (active)	-46% (active)	66.7%	–
CCOC(=O)c1ccc(N=Cc2sc(=O)[nH]c2O)cc1	104%	84.9%	91.9	97.3%	91.2%	93.6%	105%	94.5%	–	99.8%
Nc1nc2c(ncn2[C@@H]2O[C@H](CS)[C@@H](O)[C@H]2O)c(=O)[nH]1	99.9%	92.6%	95.3	99.3%	93.6%	96.9%	98.6%	120%	101%	–
O=C(Nc1ccc(I)cc1F)c1cc(F)ccc1O	25.6%	-20.7% (active)	16.8	-16.8% (active)	-21.9% (active)	0.316% (active)	-5.23% (active)	-35.8% (active)	3.39% (active)	–
CN1CCN(Cc2ccc(NC(=O)c3[nH]ncc3Nc3cc(OC4CCCC4)ncn3)cc2)CC1	14.3%	61.7%	59.8	41.1%	29.2%	17.9%	53.1%	49.4%	8.34% (active)	–
O=C(/C=C/c1cccc(Cl)c1)OCc1ccc2cc1OCC#C/C=C\C#CCO2	89.3%	80.9%	93.9	102%	89.2%	88.4%	–	113%	96.2%	–
COc1ccc(CSc2nnc(SCC(=O)Nc3ccc(Cl)cc3)s2)cc1	98.5%	93.2%	90.9	–	18.2%	46.8%	87.2%	124%	58.6%	–
Cc1cc(OC(=O)c2ccc([N+](=O)[O-])cc2)nc2[nH]c(=O)sc12	105%	90.6%	98.6	97.1%	102%	98.8%	109%	104%	–	100%
COc1ccc(Br)c(/C=C2\SC(=Nc3ccc(O)cc3)NC2=O)c1	113%	72.2%	85.5	86.6%	89.5%	91.2%	101%	96.2%	–	90.3%
Cc1nn(-c2nc3ccccc3[nH]2)c2c1C(c1ccc(OCC(N)=O)cc1)CC(=O)N2 (stereo unspecified)	109%	92.3%	103	110%	97.8%	109%	105%	107%	97.4%	–
O=C(CCc1nnc2sc(COc3ccccc3)nn12)c1nc2ncccc2[nH]1	106%	79.8%	100	101%	91.8%	91.8%	107%	102%	96.5%	–
COc1cc(/C=C2\CCC/C(=C\c3cc(CN4CCCCC4)c(O)c(OC)c3)C2=O)cc(CN2CCCCC2)c1O	13.3%	89.8%	80.7	70.1%	91.5%	66.9%	93.6%	101%	82.7%	–
Cc1ccc(Cc2cnc(NC(=O)CN3C(=O)/C(=C\c4ccccc4)SC3=S)s2)cc1	114%	94.4%	99.7	94.8%	98.4%	98.6%	106%	106%	–	102%
